Drawing on PMC7862700, “An all-to-all approach to the identification of sequence-specific readers for epigenetic DNA modifications on cytosine”, this text covers binding signal for one sequence.

Holding throughout (test): DAPPL (digital affinity profiling via proximity ligation, sequencing); 10 mM Tris-HCl pH 7.5, 50 mM NaCl, 1 mM DTT, 4% glycerol, room temperature, 30 min; GST-TFs on glutathione beads, 16-mer random dsDNA library, 0.1% formaldehyde crosslink after washing; high values mean tight binding
The target of one assay is T1, FEV (Homo sapiens, UniProt Q99581 1-238).
T1 sequence: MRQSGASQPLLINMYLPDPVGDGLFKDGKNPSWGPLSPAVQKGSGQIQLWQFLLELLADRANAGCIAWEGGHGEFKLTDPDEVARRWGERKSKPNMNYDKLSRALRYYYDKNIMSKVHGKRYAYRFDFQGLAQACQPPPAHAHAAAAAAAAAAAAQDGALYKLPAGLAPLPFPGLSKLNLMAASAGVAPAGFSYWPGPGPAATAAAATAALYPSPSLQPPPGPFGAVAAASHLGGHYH
The following applies: protein: recombinant; tags: N-terminal GST; dsDNA, one strand shown. Put shortly: (§1)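 Human transcription factors carrying a GST fusion were produced in yeast, bound to glutathione beads, tagged with DNA barcodes and pooled together with a tag-only sample. Each pool was held with 200 nmole of a random double-stranded 16-mer DNA library in Tris/NaCl/DTT/glycerol buffer for 30 min at room temperature, then washed, crosslinked in 0.1% formaldehyde, proximity-ligated with BsaI/T4 ligase (1 h, 37 °C), PCR-amplified and sequenced on an Illumina NextSeq500. Binding signal is the read frequency of each hexamer for a given factor divided by its frequency in the tag-only sample.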

The target of another assay is ETV5 (Homo sapiens, UniProt P41161 1-510). Conditions: protein: recombinant; tags: N-terminal GST; dsDNA, one strand shown. Put shortly:
as §1

The target of a further assay is HSF1 (Homo sapiens, UniProt Q00613 1-529). Conditions: protein: recombinant; tags: N-terminal GST; chain copies: 3; dsDNA, one strand shown. Put shortly:
as §1

The target of the next assay is T2, SPIC (Homo sapiens, UniProt Q8N5J4 1-248).
T2 sequence: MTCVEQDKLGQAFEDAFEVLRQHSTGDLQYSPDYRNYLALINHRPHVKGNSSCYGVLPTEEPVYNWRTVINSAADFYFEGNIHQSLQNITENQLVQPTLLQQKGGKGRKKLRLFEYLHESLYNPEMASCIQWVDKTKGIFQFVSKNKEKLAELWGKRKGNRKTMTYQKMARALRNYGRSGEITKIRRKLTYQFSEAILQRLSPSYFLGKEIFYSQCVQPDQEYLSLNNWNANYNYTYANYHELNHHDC
Conditions: protein: recombinant; tags: N-terminal GST; dsDNA, one strand shown. Put shortly: as §1

The target of a further assay is ELF4 (Homo sapiens, UniProt Q99607 1-663). The following applies: protein: recombinant; tags: N-terminal GST; dsDNA, one strand shown. The gist of the method: as §1
For a further assay, the target named is T3, ELK4 (Homo sapiens, UniProt P28324-2 1-405).
T3 sequence: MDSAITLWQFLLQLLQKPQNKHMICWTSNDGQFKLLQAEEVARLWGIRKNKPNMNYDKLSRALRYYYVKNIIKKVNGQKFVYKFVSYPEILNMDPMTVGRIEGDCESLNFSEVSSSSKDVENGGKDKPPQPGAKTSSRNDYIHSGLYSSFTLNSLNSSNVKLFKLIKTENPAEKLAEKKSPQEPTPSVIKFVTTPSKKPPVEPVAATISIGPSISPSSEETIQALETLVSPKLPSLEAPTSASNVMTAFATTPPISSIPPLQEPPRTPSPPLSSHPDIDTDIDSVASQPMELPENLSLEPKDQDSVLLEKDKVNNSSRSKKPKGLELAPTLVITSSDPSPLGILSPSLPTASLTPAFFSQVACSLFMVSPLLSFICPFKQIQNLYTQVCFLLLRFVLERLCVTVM
Conditions: protein: recombinant; tags: N-terminal GST; dsDNA, one strand shown. Put shortly: as §1

The target of a further assay is T4, ETV2 (Homo sapiens, UniProt O00321 1-342).
T4 sequence: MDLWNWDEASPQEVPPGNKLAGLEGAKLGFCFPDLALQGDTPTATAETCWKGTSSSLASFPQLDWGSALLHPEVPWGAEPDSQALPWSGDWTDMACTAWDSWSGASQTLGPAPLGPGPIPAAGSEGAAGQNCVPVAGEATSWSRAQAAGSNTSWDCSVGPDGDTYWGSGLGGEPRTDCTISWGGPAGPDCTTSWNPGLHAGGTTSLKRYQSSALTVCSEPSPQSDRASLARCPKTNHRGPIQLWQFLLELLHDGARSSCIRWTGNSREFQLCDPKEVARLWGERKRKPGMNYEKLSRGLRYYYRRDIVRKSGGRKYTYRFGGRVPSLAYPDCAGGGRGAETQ
Conditions: protein: recombinant; tags: N-terminal GST; dsDNA, one strand shown. Put shortly: as §1

For the next assay, the target named is T5, ELF3 (Homo sapiens, UniProt P78545 1-371).
T5 sequence: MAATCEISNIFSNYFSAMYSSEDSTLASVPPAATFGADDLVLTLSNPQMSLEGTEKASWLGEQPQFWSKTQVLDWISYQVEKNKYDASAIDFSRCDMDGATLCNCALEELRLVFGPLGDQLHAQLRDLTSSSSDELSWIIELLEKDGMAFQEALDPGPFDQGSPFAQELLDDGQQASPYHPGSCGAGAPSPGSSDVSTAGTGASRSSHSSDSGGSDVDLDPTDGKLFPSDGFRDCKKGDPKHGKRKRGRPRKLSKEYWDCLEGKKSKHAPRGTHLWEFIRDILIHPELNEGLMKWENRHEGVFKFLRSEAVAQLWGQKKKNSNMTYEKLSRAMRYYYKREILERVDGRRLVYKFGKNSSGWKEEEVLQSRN
The following applies: protein: recombinant; tags: N-terminal GST; dsDNA, one strand shown. The gist of the method:
as §1

Another assay deals with CRX (Homo sapiens, UniProt O43186 1-299). Conditions: protein: recombinant; tags: N-terminal GST; dsDNA, one strand shown. The gist of the method: as §1
The target of a further assay is ETV1 (Homo sapiens, UniProt P50549 1-477). Conditions: protein: recombinant; tags: N-terminal GST; dsDNA, one strand shown. The gist of the method: as §1
The target in the next assay is T6, ERF (Homo sapiens, UniProt P50548 1-548).
T6 sequence: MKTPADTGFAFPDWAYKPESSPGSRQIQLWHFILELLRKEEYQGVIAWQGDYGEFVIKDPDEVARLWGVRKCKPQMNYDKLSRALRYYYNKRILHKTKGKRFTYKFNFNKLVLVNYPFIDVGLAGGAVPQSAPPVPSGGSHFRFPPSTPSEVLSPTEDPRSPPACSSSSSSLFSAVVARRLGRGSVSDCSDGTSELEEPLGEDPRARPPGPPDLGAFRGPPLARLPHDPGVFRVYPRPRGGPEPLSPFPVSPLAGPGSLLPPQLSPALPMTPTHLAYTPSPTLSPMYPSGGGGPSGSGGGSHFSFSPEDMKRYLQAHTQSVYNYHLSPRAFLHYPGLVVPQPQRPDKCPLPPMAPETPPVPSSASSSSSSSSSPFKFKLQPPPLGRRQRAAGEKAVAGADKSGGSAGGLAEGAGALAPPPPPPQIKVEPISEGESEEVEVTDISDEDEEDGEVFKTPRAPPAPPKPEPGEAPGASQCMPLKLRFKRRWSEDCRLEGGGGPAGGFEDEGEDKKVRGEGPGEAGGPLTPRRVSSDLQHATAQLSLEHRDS
The following applies: protein: recombinant; tags: N-terminal GST; dsDNA, one strand shown. Put shortly:
as §1

A further assay deals with T7, ETV3L (Homo sapiens, UniProt Q6ZN32 1-361).
T7 sequence: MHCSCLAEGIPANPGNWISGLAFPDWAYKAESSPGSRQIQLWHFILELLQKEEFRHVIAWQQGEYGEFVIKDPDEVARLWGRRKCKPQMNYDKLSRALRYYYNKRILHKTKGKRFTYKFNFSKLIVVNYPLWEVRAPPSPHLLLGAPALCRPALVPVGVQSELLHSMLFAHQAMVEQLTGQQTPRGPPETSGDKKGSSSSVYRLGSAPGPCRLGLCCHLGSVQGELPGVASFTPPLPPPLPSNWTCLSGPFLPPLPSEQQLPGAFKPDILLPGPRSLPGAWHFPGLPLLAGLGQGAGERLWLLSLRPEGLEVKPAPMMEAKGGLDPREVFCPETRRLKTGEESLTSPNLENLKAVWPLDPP
The following applies: protein: recombinant; tags: N-terminal GST; dsDNA, one strand shown. The gist of the method: as §1

The next assay concerns the target T8, ETS2 (Homo sapiens, UniProt P15036 1-469).
T8 sequence: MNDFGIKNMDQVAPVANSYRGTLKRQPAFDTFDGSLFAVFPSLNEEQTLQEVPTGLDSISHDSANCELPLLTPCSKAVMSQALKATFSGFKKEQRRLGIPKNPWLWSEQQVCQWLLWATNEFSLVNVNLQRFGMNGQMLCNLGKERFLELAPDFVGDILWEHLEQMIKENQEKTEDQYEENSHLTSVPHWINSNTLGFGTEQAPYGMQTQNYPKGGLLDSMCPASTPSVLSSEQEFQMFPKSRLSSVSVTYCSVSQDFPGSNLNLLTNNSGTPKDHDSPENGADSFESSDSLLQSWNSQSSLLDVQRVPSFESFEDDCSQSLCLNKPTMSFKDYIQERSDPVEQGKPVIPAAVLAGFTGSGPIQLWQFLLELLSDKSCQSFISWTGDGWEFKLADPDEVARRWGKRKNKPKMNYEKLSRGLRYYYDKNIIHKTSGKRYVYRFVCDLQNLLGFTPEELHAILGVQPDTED
Conditions: protein: recombinant; tags: N-terminal GST; dsDNA, one strand shown. The gist of the method: as §1

In another assay the target is T9, SPDEF (Homo sapiens, UniProt O95238 1-335).
T9 sequence: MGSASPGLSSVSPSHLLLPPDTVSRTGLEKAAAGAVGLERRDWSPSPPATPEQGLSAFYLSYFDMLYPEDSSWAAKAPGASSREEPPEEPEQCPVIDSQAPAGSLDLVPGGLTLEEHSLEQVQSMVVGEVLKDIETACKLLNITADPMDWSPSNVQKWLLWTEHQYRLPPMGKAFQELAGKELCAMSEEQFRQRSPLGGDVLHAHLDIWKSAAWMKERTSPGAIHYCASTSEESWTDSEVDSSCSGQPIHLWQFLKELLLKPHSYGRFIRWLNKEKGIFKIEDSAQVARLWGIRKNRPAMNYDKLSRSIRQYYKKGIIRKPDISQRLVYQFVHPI
The following applies: protein: recombinant; tags: N-terminal GST; dsDNA, one strand shown. Put shortly: as §1

The target of the next assay is T10, ETV7 (Homo sapiens, UniProt Q9Y603 1-341).
T10 sequence: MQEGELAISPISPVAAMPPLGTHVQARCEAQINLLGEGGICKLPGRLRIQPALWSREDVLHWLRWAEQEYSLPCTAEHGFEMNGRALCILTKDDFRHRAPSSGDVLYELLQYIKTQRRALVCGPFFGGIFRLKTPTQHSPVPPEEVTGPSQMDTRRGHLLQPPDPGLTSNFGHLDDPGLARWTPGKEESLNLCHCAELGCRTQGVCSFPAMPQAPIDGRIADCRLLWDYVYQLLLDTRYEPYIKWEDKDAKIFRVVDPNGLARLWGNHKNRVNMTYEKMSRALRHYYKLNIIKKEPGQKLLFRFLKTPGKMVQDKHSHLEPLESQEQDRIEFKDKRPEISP
The following applies: protein: recombinant; tags: N-terminal GST; dsDNA, one strand shown. Put shortly:
as §1

Another assay concerns the target T11, ELF5 (Homo sapiens, UniProt Q9UKW6-2 1-255).
T11 sequence: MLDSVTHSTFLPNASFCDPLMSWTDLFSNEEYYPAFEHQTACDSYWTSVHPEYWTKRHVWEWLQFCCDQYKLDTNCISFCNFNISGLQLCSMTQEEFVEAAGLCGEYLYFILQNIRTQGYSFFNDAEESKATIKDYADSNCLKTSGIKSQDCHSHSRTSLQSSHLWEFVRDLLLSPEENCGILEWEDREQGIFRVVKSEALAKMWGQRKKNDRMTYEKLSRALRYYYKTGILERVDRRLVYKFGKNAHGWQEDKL
The following applies: protein: recombinant; tags: N-terminal GST; dsDNA, one strand shown. The gist of the method: as §1

The target in the next assay is T12, ETV3 (Homo sapiens, UniProt P41162-2 1-143).
T12 sequence: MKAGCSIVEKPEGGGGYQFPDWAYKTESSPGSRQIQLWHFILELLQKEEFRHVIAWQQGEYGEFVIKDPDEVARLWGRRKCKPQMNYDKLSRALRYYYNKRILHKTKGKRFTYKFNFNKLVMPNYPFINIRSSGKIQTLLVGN
Conditions: protein: recombinant; tags: N-terminal GST; dsDNA, one strand shown. Put shortly:
as §1

Another assay concerns the target ETV6 (Homo sapiens, UniProt P41212 1-452). The following applies: protein: recombinant; tags: N-terminal GST; dsDNA, one strand shown. Put shortly: as §1

Chain of ETV6 (P41212 whole entry): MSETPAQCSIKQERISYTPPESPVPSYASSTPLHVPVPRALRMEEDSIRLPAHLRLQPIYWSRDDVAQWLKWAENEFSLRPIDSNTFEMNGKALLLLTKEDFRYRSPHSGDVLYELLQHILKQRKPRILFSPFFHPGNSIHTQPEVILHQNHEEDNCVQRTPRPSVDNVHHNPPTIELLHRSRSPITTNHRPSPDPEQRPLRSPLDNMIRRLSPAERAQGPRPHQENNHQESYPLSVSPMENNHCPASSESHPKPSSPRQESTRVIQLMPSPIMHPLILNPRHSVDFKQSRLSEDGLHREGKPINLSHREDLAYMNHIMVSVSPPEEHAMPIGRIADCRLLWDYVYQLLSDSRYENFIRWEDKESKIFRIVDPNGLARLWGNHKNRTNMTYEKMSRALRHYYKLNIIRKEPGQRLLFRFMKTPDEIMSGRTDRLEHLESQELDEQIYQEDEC
Chain of CRX (O43186 whole entry): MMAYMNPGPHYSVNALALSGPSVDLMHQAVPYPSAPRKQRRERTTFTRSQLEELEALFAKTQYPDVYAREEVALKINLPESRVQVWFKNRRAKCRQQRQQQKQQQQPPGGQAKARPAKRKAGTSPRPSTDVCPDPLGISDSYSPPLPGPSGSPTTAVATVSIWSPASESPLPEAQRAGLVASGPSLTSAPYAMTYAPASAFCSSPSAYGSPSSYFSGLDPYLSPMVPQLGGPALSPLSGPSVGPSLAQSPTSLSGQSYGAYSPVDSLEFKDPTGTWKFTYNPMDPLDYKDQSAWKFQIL
Chain of HSF1 (Q00613 whole entry): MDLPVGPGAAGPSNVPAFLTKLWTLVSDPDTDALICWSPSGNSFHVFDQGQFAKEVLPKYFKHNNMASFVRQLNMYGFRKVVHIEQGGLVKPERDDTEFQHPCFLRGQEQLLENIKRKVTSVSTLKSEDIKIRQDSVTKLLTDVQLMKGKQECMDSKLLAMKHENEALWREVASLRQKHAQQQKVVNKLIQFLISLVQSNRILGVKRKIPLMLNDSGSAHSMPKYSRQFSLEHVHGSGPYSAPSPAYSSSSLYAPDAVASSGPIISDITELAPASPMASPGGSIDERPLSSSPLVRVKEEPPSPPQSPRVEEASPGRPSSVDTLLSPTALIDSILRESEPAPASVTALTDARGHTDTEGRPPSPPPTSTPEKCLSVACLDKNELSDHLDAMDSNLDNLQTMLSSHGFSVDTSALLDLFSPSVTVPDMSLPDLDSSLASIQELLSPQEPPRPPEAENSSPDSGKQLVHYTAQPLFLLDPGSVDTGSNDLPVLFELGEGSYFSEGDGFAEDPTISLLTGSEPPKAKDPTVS
Chain of ELF4 (Q99607 whole entry): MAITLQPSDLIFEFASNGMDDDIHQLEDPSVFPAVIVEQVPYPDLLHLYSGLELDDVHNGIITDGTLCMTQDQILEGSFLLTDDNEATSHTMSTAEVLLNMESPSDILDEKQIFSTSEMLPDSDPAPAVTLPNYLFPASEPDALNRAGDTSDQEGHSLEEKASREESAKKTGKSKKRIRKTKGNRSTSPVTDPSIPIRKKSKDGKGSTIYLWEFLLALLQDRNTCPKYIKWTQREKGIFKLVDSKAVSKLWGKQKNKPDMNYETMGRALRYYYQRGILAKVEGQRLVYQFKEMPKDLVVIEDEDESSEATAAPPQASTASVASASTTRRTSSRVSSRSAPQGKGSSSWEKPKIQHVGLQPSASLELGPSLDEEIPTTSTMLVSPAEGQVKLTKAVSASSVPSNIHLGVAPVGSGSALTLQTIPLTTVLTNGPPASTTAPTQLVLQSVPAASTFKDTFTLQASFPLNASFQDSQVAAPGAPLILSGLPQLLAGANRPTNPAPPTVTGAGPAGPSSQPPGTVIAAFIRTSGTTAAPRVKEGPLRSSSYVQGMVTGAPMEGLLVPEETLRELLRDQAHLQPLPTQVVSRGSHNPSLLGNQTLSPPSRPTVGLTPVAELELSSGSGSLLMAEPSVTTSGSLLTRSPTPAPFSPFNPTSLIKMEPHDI
Chain of ETV1 (P50549 whole entry): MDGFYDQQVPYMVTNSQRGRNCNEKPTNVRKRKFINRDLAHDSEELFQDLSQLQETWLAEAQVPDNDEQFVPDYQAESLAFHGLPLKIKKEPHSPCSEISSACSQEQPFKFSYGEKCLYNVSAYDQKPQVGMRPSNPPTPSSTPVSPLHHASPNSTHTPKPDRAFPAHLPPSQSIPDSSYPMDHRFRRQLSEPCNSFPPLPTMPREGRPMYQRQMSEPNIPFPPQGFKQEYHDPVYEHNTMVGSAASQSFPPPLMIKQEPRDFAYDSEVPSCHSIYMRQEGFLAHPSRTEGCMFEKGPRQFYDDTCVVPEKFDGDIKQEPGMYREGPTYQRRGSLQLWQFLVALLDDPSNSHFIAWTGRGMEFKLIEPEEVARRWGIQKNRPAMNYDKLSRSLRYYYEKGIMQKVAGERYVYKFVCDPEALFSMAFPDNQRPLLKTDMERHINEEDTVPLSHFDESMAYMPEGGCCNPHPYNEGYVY
Chain of ETV5 (P41161 whole entry): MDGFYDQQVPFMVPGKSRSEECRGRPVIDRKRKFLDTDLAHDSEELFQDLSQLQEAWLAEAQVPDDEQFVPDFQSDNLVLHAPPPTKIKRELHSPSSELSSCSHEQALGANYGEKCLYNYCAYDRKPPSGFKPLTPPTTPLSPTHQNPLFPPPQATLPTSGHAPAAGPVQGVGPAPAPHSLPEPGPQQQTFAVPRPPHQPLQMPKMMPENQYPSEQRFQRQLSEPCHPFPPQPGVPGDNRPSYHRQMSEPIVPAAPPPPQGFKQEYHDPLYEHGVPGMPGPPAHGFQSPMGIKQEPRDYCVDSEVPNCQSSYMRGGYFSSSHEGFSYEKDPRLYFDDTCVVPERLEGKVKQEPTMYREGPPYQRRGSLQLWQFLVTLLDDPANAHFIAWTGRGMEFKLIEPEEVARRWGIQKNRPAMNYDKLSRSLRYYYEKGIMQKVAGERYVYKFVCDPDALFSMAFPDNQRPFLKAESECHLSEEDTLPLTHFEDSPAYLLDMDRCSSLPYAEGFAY

For ATACCC, the binding signal with FEV was 1.17 fold enrichment (6-mer frequency, TF over GST control); with ETV5, 1.16 fold enrichment (6-mer frequency, TF over GST control); with HSF1 it was 1 fold enrichment (6-mer frequency, TF over GST control); in the assay with SPIC, 1.2 fold enrichment (6-mer frequency, TF over GST control); with ELF4, 1.13 fold enrichment (6-mer frequency, TF over GST control); with ELK4 it was 1.16 fold enrichment (6-mer frequency, TF over GST control). The binding signal was 1.24 fold enrichment (6-mer frequency, TF over GST control) with ETV2; 1.16 fold enrichment (6-mer frequency, TF over GST control) with ELF3; 1.2 fold enrichment (6-mer frequency, TF over GST control) in the assay with CRX; 1.23 fold enrichment (6-mer frequency, TF over GST control) with ETV1; 1.14 fold enrichment (6-mer frequency, TF over GST control) with ERF; 1.18 fold enrichment (6-mer frequency, TF over GST control) with ETV3L. For the same sequence, the binding signal in the assay with ETS2 is 1.24 fold enrichment (6-mer frequency, TF over GST control); in the assay with SPDEF, 1.27 fold enrichment (6-mer frequency, TF over GST control); with ETV7 it was 1.18 fold enrichment (6-mer frequency, TF over GST control); with ELF5, 1.18 fold enrichment (6-mer frequency, TF over GST control); with ETV3, 1.18 fold enrichment (6-mer frequency, TF over GST control); with ETV6 it was 1.09 fold enrichment (6-mer frequency, TF over GST control).
